JMJD2A Tudor inh = qHTS Assay for Inhibitors of JMJD2A-Tudor Domain. actives 4.4% (n = 390,000). AlphaScreen JMJD2A-Tudor / H3K4me3 peptide binding. AID 504339, 2011. Lysine-specific demethylase 4A (Homo sapiens), O75164. Potency, µM (top dose mostly 114 µM), for the others: top-dose activity change, negative = inhibition, usual class: inhibitors; note: potency is the fitted concentration of half-maximal effect; % is set by controls: 0 for no effect and ±100 for the full control effect; nearly all actives have a fitted effect of over 50% in size
CtBP-E1A inh = qHTS Assay for Inhibitors of the CtBP/E1A Interaction | CtBP / adenovirus E1A interaction (AlphaScreen) | AlphaScreen GST-E1A/His-CtBP binding, 1536-well; active compounds read low | activity change, % (test concentration not listed) | actives 0.49% (n = 340,000); in the data active = activity change below about -65%; inconclusive = mostly about -30% to -63%; note: % is set by controls: 0 for no effect and ±100 for the full control effect
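Homogeneous bead-based format: GST-tagged E1A captured on glutathione donor beads, His-tagged CtBP on nickel acceptor beads; compounds precede bead addition by 2 h at 37 °C.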
Six1-Eya2 inh = qHTS Assay for Inhibitors of the Six1/Eya2 Interaction; Homeobox protein SIX1 (Homo sapiens) + Protein phosphatase EYA2 (Homo sapiens), …; AlphaScreen GST-Six1/His-Eya2 binding, biochemical; active compounds read low; activity change, % (test concentration not listed); actives 0.56% (n = 360,000); AID 651725, 2012; in the data active = activity change below about -65%; inconclusive = mostly about -30% to -63%; note: % is set by controls: 0 for no effect and ±100 for the full control effect
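Six1/Eya2 binding was read as AlphaScreen signal after compounds were pinned into GST-Six1 plus His-tagged Eya2 (5X stock 250/500 nM) in pH 8.0 Tris/NaCl/TCEP buffer, beads added, then incubated 1 h, 37 C, dark.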
G9a block = qHTS Assay for Inhibitors of Histone Lysine Methyltransferase G9a; Histone-lysine N-methyltransferase EHMT2 (Homo sapiens), Q96KQ7; G9a H3K9 monomethylation, AlphaScreen, 2 h; Potency, µM (series often up to 102 µM), for inactives: at the top dose activity, negative = inhibition, actives largely listed as inhibitors; actives 8.8% (n = 350,000); note: potency is the fitted concentration of half-maximal effect; % is set by controls: 0 for no effect and ±100 for the full control effect; nearly all actives have a fitted effect of over 75% in size
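Step 1: enzyme (final 20 nM) with compound, 15 min RT. Step 2: substrate peptide 500 nM and SAM 20 uM, 2 h RT. Step 3: anti-H3K9me1 antibody and AlphaScreen beads, 10 min, then plate read.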
BAZ2B inh = qHTS Assay for Inhibitors of BAZ2B. AlphaScreen BAZ2B-H3K14Ac peptide displacement. Potency, µM (top dose mostly 114 µM), for inactives: at the highest dose activity change, negative = inhibition, usual class: inhibitors. Bromodomain adjacent to zinc finger domain protein 2B (Homo sapiens), Q9UIF8. actives 4.4% (n = 360,000); note: potency is the fitted concentration of half-maximal effect; % is set by controls: 0 for no effect and ±100 for the full control effect; nearly all actives have a fitted effect of over 60% in size
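Protein-peptide AlphaScreen: BAZ2B 50 nM, b-H3K14Ac 50 nM, 1x PBS pH 7.4 + 0.01% Tween-20. Preincubation 30 min RT; cpd 30 min RT (top 110 uM); beads 20 min RT, light-protected.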
HP1b chromo inh = HTS for Inhibitors of HP1-beta Chromodomain Interactions with Methylated Histone Tails; actives 0.56% (n = 390,000); Potency, µM (series often up to 114 µM), without a hit: at the top dose activity change, negative = inhibition, actives largely listed as inhibitors; AlphaScreen HP1-beta / biotin-H3K9me3 peptide binding; note: potency is the fitted concentration of half-maximal effect; nearly all actives have a fitted effect of over 70% in size
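HP1-beta protein (50 nM final) preincubated 30 min at room temperature with biotinylated H3(1-18)K9me3 peptide (50 nM) in PBS pH 7.4, 0.01% Tween-20, then compound added for 30 min. AlphaScreen streptavidin donor/nickel chelate acceptor beads (10 ug/mL final), 30 min dark, luminescence read.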
* = called active by the depositor; ? = inconclusive; . = no result shown; [ ] = dose if it differs, or a comment. Compounds with a hit are over-represented: about 10% of the library has one in this group of screens. Unless noted, calls come from the whole dose curve; as a rule, active = well fitted inhibition curve with a large enough effect; inconclusive = small, poorly fitted or top-dose-only effect; inactive = no such curve, though single readings can be large or run the other way.

SMILES | JMJD2A Tudor inh | CtBP-E1A inh | Six1-Eya2 inh | G9a block | BAZ2B inh | HP1b chromo inh
CCOc1nc(NCc2ccco2)nc(Nc2ccccc2F)n1 | -4% | 0 | -1 | -5%[59 µM] | 2% | 32%
Cc1ccccc1CNCCCSc1nnnn1-c1ccccc1 | -12% | . | . | -8%[59 µM] | -17% | 39%
COc1ccc(N=C2NC(=O)/C(=C\C=C\c3ccco3)S2)cc1 | 20µM* | -13 | -21 | 7.1µM* | 28µM* | 22µM*
Cc1cccc(NC(=O)CNC(=O)c2ccc3nc[nH]c3c2)c1C | -27% | -16 | -4 | ? | 50µM* | -6%
COc1ccc(Cn2ccc3nc(C)c(C(=O)Nc4ccc(OC)cc4OC)cc3c2=O)cc1 | -18% | . | . | 15%[59 µM] | 5% | 85%
COc1ccc(C(=O)OC2=C(C(=O)c3ccccc3)N(C)S(=O)(=O)c3ccccc32)cc1OC | -30% | . | . | 20µM* | ? | -5%
NS(=O)(=O)c1ccc(NC(=S)NCCc2ccccc2)cc1 | -27% | . | 11 | 11µM* | -25% | -25%
C=C1CCN(C(CC(C)C)C(=O)NCc2ccc(Cl)c(Cl)c2)S(=O)(=O)c2ccccc21 (configuration not stated) | -8% | . | . | . | . | 25%
Cc1ccc2nc(NC(=O)CSCC(=O)OCC(=O)c3ccc(Br)cc3)sc2c1 | ? | -11 | 16 | 45µM* | -6% | 40%
Cc1cc([N+](=O)[O-])nn1CC(=O)Nc1nc2ccccc2s1 | -22% | -9 | 1 | ? | -21% | 27%
Cc1cccc(CSCc2ccc(C(=O)O)o2)c1 | -27% | . | -1 | 48%[0.501 µM] | 18% | ?
CSc1ccccc1NC(=O)c1cnccn1 | -24% | 0 | 4 | 25µM* | 0% | 6%
Cc1cccc(-n2c(=O)c3c(c4cc(C)ccc4n3C)n(CC(=O)Nc3ccc(C)cc3C)c2=O)c1 | 2% | . | . | 1%[59 µM] | 0% | 44%
Cc1cccc(CCNC(=O)C2CCN(c3nc4ccccc4nc3C(F)(F)F)CC2)c1 | -30% | . | . | -5%[59 µM] | 6% | -9%
O=C1Nc2ccccc2/C1=C\C(=O)c1ccccc1 | ? | 3 | 7 | 25µM* | -26% | -15%
Cc1cc(C(=O)COC(=O)c2ccc3c(c2)OCO3)c(C)n1CC1CCCO1 (configuration not stated) | -3% | 0 | 2 | 50µM* | ? | 44%
CN1CCCN(C(=O)c2cccc(Cl)c2)CC1 | 12% | 20 | 3 | -5% | -29% | 28%
CC1CCN(c2ccc(-c3cccc(NS(=O)(=O)c4ccc(Cl)s4)c3)nn2)CC1 | -31% | . | . | -5%[59 µM] | -17% | 9%[57 µM]
Cc1cccc(NC(=O)CCNC(=O)c2ccccc2)c1 | -5% | 8 | -1 | 11% | 10% | 20%
Cc1ccc(-c2cc(-c3n[nH]c(=S)o3)c3ccccc3n2)cc1 | ? | -1 | -3 | ? | ? | 30%
Cc1n[nH]c(=O)c2c(NC(=O)COC(=O)Cc3ccc(Cl)cc3Cl)oc(C)c12 | -14% | 0 | 0 | 8%[0.501 µM] | 8% | 37%
CCS(=O)(=O)n1nc(-c2ccco2)nc1SC | 28µM* | 2 | -1 | ? | 21% | ?
Cc1cc2c(s1)c1cnn(Cc3ccccc3Br)c(=O)c1n2C | -20% | . | . | . | . | .
CCc1ccc(-c2cc3c(N4CCN(c5ccccc5)CC4)nccn3n2)cc1 | ? | . | . | ? | ? | -6%
O=C1CC(c2ccc(Cl)cc2)Sc2nc(-c3ccc(F)cc3)nn21 (configuration not stated) | -2% | . | . | -6%[59 µM] | 0% | 30%
SMILES | JMJD2A Tudor inh | CtBP-E1A inh | Six1-Eya2 inh | G9a block | BAZ2B inh | HP1b chromo inh
CCCOc1ccc(C2=NC(c3ccc(F)cc3)=Nc3ccc(OC)cc3N2)cc1 | ? | . | . | -23%[59 µM] | 10µM* | 2%
O=C(NCc1ccc(CNC(=O)c2ccco2)cc1)c1ccco1 | 7% | -1 | 5 | 44% | -9% | 35%
CC(C)C[C@@H](CNCC(=O)[C@H](Cc1c[nH]c2ccccc12)NC(=O)c1[nH]cnc1C(=O)N[C@@H](C)CN)NC(=O)c1nc[nH]c1C(=O)N[C@@H](C)C(=O)O | 50µM* | -27 | -23 | . | . | 27%
C/C(=N/Nc1ccc([N+](=O)[O-])cc1)c1c[nH]c2ccccc12 | ? | . | 1 | ? | 40µM* | ?
CCOC(=O)COc1ccc(/C=C2/C(=O)NN(c3ccc(F)cc3)C2=O)cc1OC | ? | -21 | 0 | -6%[0.501 µM] | -9% | 14%
CC(C)c1ccc(NC(=O)CNCC(c2ccccc2)N(C)C)cc1 (configuration not stated) | 45µM* | 8 | 0 | 35µM* | ? | -14%
CCC(C)(C)C1CCC2(CC1)NC(=S)N(c1ccccc1)N2 (configuration not stated) | -23% | . | 1 | 8.9µM* | ? | 39%
C/C(=N\Nc1ccc(C(=O)O)cc1)c1ccc(-n2ccnc2)cc1 | -29% | 1 | -2 | 13µM* | -23% | 32%
Cc1ccc(S(=O)(=O)N2CCOCC2)cc1NC(=O)COC(=O)c1ccc(Br)cc1 | -3% | 1 | 0 | . | . | 22%
NS(=O)(=O)c1cc(C(=O)NC2CCSc3ccccc32)ccc1Cl (configuration not stated) | 0.79µM* | 0 | ? | 1.6µM* | ? | 2.2µM*
Cc1ccc(C)c(NC(=O)CCC(=O)N/N=C/c2ccc[nH]2)c1 | -24% | -1 | -2 | . | -30% | 22%
CCOc1ccc(-n2cc(-c3ccccc3)c3c(N4CCC(C)CC4)ncnc32)cc1 | -31% | . | . | 1%[59 µM] | ? | 14%
CC(=O)Nc1ccc(SCC(=O)NNC(=O)CN(C)S(=O)(=O)c2ccc(C)cc2)cc1 | -4% | 2 | 11 | 45µM* | 0% | 94%
